The values below come from PubChem BioAssay.

Experiment [1] deals with Plasmodium falciparum Sir2 (PF13_0152, Sir2A). As to the kind of experiment: Plasmodium falciparum Sir2A binding compounds – biochemical, small-molecule microarray, 635 nm fluorescence, primary screen (AID 1098).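 Further: score merges spot fluorescence intensity with its signal-to-noise ratio.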 The note with it: fluorescence 635 nm, higher = more signal.
Experiment [2] is described as follows: probe aDKK1 binding to arrayed compounds – biochemical, biotinylated probe, 635/667 nm fluorescence, primary screen (AID 1099).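 Further: score merges 667nm spot fluorescence with signal to noise across triplicate slides.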 The note with it: small-molecule microarray, higher = more signal.
The nature of experiment [3]: probe aCHRDL2 binding to arrayed compounds – biochemical, biotinylated probe, 635/667 nm fluorescence, primary screen (AID 1100). The following applies: small-molecule microarray, higher = more signal.
The nature of experiment [4]: change in splice reporter luminescence, either direction, cell-based, HEK293, spliceosome inhibition project, primary screen (AID 1101).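 Further: HEK293 cells carrying a splicing-competent luciferase reporter gene; test concentration not given here.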 The note with it: HEK293 splicing luciferase reporter, 24 h, higher = more signal, called active from +8 up or from −8 down. In general terms: Reporter assays use an easily measured gene product as a stand-in for the process of interest.

In experiment [5] the target is Fibroblast growth factor 10 (Homo sapiens) (UniProt O15520). As to the kind of experiment: compounds binding fibroblast growth factor 10 – biochemical, small-molecule microarray, 635 nm fluorescence, primary screen (AID 1102). The note with it: FGF10 binding, fluorescence 635 nm, higher = more signal.
Chain of Fibroblast growth factor 10 (Homo sapiens) (O15520 whole entry, looked up): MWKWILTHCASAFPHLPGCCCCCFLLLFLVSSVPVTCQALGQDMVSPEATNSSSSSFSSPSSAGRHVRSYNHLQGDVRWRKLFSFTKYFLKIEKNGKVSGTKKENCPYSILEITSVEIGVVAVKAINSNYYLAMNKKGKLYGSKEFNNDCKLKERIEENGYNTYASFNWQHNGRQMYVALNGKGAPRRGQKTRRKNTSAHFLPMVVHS
Experiment [6] concerns glycogen synthase kinase-3 (GSK3A per assay name; protocol says GSK3B). As to the kind of experiment: compounds binding glycogen synthase kinase-3 – biochemical, small-molecule microarray, 635 nm fluorescence, GSK3A, primary screen (AID 1103). Further: the record names both GSK3A and GSK3B. The note with it: fluorescence 635 nm, higher = more signal.
In experiment [7] the target is Epidermal growth factor receptor (Homo sapiens) (UniProt P00533). The experiment can be described thus: compounds binding epidermal growth factor receptor – biochemical, small-molecule microarray, 635 nm fluorescence, primary screen (AID 1104).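 Further: score merges 667 nm emission intensity with spot signal to noise over triplicate slides.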 The following applies: EGFR binding, higher = more signal.
Chain of Epidermal growth factor receptor (Homo sapiens) (P00533 whole entry, looked up): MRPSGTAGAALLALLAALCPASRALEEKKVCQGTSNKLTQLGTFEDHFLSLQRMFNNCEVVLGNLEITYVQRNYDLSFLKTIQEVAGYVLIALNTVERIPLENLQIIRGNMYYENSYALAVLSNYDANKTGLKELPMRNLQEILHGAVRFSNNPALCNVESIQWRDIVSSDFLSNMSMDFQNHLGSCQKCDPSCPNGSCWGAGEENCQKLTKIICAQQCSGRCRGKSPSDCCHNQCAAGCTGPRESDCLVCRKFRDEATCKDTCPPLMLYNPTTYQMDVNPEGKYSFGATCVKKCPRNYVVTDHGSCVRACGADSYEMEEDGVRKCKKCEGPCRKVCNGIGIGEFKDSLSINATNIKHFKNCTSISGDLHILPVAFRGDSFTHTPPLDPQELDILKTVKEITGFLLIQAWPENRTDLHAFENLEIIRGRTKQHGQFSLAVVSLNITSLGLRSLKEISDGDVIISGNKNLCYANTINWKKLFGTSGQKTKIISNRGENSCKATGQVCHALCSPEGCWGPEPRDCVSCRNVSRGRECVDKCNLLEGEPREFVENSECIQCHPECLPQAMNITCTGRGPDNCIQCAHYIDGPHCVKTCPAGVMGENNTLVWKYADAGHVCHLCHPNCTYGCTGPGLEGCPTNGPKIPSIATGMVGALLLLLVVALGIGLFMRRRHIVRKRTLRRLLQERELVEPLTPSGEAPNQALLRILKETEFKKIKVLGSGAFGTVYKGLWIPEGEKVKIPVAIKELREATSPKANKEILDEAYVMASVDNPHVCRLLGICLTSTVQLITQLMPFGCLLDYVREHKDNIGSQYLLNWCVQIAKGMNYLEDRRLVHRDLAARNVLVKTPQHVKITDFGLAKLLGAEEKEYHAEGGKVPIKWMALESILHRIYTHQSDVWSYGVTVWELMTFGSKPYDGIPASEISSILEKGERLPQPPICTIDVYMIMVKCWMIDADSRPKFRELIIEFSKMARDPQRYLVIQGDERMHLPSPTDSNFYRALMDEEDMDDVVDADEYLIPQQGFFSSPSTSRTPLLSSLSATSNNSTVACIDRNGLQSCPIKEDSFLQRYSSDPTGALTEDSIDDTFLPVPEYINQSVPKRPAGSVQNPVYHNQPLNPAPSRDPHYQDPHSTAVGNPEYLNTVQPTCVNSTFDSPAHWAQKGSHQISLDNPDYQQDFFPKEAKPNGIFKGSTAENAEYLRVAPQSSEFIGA
The target of experiment [8] is Follistatin-related protein 3 (Homo sapiens) (UniProt O95633). As to the kind of experiment: compounds binding follistatin-related protein 3 – biochemical, small-molecule microarray, 635 nm fluorescence, primary screen (AID 1105).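 Further: score merges emission near 667 nm and signal to noise per printed spot across three slides.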 The note with it: FSTL3 binding, higher = more signal.
Chain of Follistatin-related protein 3 (Homo sapiens) (O95633 whole entry, looked up): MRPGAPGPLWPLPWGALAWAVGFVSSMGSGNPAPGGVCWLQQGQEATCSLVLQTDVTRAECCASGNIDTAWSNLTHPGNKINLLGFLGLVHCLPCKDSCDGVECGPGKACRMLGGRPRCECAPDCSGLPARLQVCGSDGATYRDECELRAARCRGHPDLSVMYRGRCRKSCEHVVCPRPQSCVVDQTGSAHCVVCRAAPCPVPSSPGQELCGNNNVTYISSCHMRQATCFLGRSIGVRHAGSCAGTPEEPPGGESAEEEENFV
Experiment [9] deals with Dickkopf-related protein 1 (Homo sapiens) (UniProt O94907). As to the kind of experiment: small molecules binding DKK1 protein – biochemical, small-molecule microarray, 635 nm fluorescence scan, primary screen (AID 1106).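 Further: score merges emission near 667 nm with signal to noise over three replicate slides.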 The note with it: higher = more signal.
Chain of Dickkopf-related protein 1 (Homo sapiens) (O94907 whole entry, looked up): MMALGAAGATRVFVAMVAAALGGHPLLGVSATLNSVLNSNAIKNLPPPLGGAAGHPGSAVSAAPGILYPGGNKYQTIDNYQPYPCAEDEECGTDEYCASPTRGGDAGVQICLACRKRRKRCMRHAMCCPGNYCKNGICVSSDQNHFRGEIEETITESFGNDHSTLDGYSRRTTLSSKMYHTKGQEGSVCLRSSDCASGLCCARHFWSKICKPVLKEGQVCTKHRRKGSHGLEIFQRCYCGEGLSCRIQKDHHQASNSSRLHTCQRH
Experiment [10] deals with Inhibin beta A chain (activin A). The experiment can be described thus: small molecules binding activin A – biochemical, small-molecule microarray, 635 nm fluorescence scan, primary screen (AID 1107).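 Further: mouse activin A protein probed at 4.33 µg/mL on printed slides; score merges bound-protein fluorescence near 667 nm with spot signal-to-noise.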 The following applies: INHBA, higher = more signal.
For experiment [11], the system named is Human papillomavirus type 1a protein E7 (residues 44-93). The experiment can be described thus: small molecules binding HPV E7 44-93 – biochemical, small-molecule microarray, residues 44-93, 635 nm fluorescence, primary screen (AID 1108).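 Further: E7 fragment applied at 1 µg/mL in TBST for 1 h at 4 C; score combines spot fluorescence with its signal to noise ratio.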 The following applies: fluorescence 635 nm, higher = more signal.
Experiment [12] can be described thus: hepatitis C replication reporter changes, two-sided – Huh7 cells, luciferase reporter, HCV replication inhibitor project, primary screen (AID 1109).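 Further: huh7 hepatoma cells harbouring a luciferase neomycin HCV replicon reporter; luciferase luminescence as measure of HCV replicon replication; test concentration not given here.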 The note with it: Huh7 HCV replicon luciferase reporter, 48 h; higher = more signal.
The target of experiment [13] is Left-right determination factor 2 (Homo sapiens) (UniProt O00292). The experiment can be described thus: small molecules binding LEFTY2 protein – biochemical, small-molecule microarray, 635 nm fluorescence scan, primary screen (AID 1110). The following applies: higher = more signal.
Chain of Left-right determination factor 2 (Homo sapiens) (O00292 whole entry, looked up): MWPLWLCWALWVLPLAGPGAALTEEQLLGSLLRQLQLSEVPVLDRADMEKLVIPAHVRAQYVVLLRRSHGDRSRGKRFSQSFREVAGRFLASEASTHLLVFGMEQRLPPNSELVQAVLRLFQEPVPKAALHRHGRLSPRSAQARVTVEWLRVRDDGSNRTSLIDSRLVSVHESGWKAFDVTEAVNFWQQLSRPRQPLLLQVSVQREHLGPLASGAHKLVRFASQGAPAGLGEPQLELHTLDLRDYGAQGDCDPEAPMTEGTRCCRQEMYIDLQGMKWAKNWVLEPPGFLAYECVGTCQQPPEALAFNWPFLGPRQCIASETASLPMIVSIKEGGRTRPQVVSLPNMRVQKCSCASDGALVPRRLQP
Experiment [14] concerns the target Calmodulin-1 (Homo sapiens) (UniProt P0DP23). The experiment can be described thus: small molecules binding calmodulin-1 with EGTA – biochemical, small-molecule microarray, Cy5-labelled CALM1, profiling panel (AID 1111).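 Further: labelled calmodulin applied in Tris saline Tween buffer holding calcium plus EGTA and DTT.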 The note with it: Cy5-CALM1 binding fluorescence, higher = more signal.
Experiment [15] shares this target. The experiment can be described thus: small molecules binding Ca-loaded calmodulin-1 – biochemical, small-molecule microarray, Cy5-labelled CALM1, plus calcium, artefact control for SMM control-protein annotation, profiling panel (AID 1112).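 Further: score merges spot fluorescence with signal to noise from triplicate slides.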 The following applies: Cy5-CALM1 binding fluorescence, higher = more signal.
Experiment [16] is described as follows: probe aWnt5a binding to arrayed compounds – biochemical, biotinylated probe, 635/667 nm fluorescence, primary screen (AID 1113).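 Further: score merges 667 nm fluorescence intensity with signal-to-noise per printed feature.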 The note with it: small-molecule microarray, higher = more signal.
The nature of experiment [17]: probe aShh binding to arrayed compounds – biochemical, biotinylated probe, 635/667 nm fluorescence, primary screen (AID 1114).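 Further: probe is biotin-labelled aShh protein from a stem cell growth factor screen; measures binding of labelled protein to compounds printed on the slide; score merges feature fluorescence at 667 nm with signal-to-noise.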 The following applies: small-molecule microarray, higher = more signal.
Experiment [18] is described as follows: probe aNog binding to arrayed compounds – biochemical, biotinylated probe, 635/667 nm fluorescence, primary screen (AID 1115).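 Further: probe is biotinylated aNog protein used at 0.15 µg/mL for 1 h at 4 C; z-score combines 667 nm fluorescence of each spot with its signal to noise.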 The following applies: small-molecule microarray, higher = more signal.
Experiment [19] has as its target Torsin-1A-interacting protein 1 (Homo sapiens) (UniProt Q5JTV8). The experiment can be described thus: compound microarray binding of lysate hLAP1 – cell lysate, small-molecule microarray, COS7 lysate, 635/667 nm fluorescence, primary screen (AID 1116). The following applies: 635 nm fluorescence, higher = more signal.
Experiment [20] concerns the target Alpha-bungarotoxin (Bungarus multicinctus) (UniProt P60615). The experiment can be described thus: compounds binding labelled alpha-BTX control protein – biochemical, small-molecule microarray, Alexa647 label, 635/667 nm fluorescence, artefact control for SMM control protein annotation, profiling panel (AID 1117). The note with it: alpha-BTX-A647 binding fluorescence, higher = more signal.

Activity calls are given as the source filed them.

Chain of Alpha-bungarotoxin (Bungarus multicinctus) (P60615 whole entry, looked up): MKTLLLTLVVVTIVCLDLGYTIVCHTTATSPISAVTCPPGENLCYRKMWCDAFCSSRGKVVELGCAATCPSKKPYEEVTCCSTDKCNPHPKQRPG
Chain of Torsin-1A-interacting protein 1 (Homo sapiens) (Q5JTV8 whole entry, looked up): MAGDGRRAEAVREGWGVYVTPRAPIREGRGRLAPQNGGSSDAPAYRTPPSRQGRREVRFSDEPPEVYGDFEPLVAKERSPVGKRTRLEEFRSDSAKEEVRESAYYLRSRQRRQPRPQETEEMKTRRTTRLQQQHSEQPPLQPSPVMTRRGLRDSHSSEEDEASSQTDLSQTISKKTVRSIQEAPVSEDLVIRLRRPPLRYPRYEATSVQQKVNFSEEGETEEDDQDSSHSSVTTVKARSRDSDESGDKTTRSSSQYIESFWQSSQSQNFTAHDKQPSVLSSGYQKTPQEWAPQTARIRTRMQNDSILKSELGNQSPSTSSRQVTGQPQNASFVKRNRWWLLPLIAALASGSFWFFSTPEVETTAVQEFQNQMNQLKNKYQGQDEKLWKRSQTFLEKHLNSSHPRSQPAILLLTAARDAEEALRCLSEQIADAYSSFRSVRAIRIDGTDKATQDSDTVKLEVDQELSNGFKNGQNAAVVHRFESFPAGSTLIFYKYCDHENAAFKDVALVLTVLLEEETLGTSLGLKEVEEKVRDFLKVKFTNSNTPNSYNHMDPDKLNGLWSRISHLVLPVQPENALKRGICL

As for `CCOC(=O)C1=CCC(c2ccccc2)N(S(=O)(=O)c2ccc([N+](=O)[O-])cc2)C1` (stereo not given), the composite z-score in [1] was -0.0755; in [2] it was 0.36; in [3], 0.507; in [5], -0.16; in [6], 0.265; in experiment [7], 0.0475. Besides, the composite z-score is 0.163 in experiment [8]; -0.115 in experiment [9]; 0.918 in [10]; 0.992 in experiment [11]; -0.276 in [13]; -0.36 in experiment [14]. Moreover, the composite z-score in experiment [15] is -0.0871; in [16], -0.147; in [17], 0.0048; in [18], -0.425; in experiment [19], 0.853; in experiment [20], -0.165. Moreover, the values for the z-score in experiment [4] and in experiment [12] were -0.33 (inactive) and -1.93, respectively.

As to `C=C(CCCC)C(=O)CC[C@H](OC(C)=O)c1ccc(OCCO)cc1`, the composite z-score in experiment [1] is 0.56; in experiment [2], -0.262; in experiment [3] it was 0.0984; in experiment [5], -0.509; in [6], -1.24; in experiment [7] it was -0.448. Besides, the composite z-score was -0.746 in experiment [8]; -0.8 in experiment [9]; -0.146 in experiment [10]; -0.319 in [11]; -0.0558 in experiment [13]; -0.0294 in experiment [14]. For the same compound, the composite z-score in experiment [15] was -0.92; in [16], -0.102; in experiment [17], -0.262; in experiment [18], 0.0989; in [19] it was -0.346; in experiment [20] it was 0.657. Moreover, the z-score is -0.942 (inactive) in experiment [4] and -2.73 in experiment [12].

In the case of `COc1cccc(/C=C(\C#N)C(=O)Nc2c(C)n(C)n(-c3ccccc3)c2=O)c1`, the composite z-score in experiment [1] is 0.129; in experiment [2], -0.0045; in experiment [3], 0.0654; in experiment [5], 0.179; in experiment [6] it was 0.497; in experiment [7], 0.413. Moreover, the composite z-score in experiment [8] amounted to 0.447; in [9], 0.0952; in experiment [10], 0.141; in [11], 1.11; in [13], 0.303; in experiment [14], 1.27. For the same compound, the composite z-score in experiment [15] was 0.0209; in [16], -0.0894; in experiment [17] it was -0.223; in [18], -0.0899; in experiment [19], 0.569; in experiment [20], 1.19. In addition, the z-score was -0.238 (inactive) in [4] and -0.479 in [12].

As for `COCCOC(=O)N1C(=O)[C@@]2(c3cc(C#CC4=CCCCC4)ccc31)[C@H](C(=O)N1CCCCCCC1)[C@H]1C(=O)O[C@H](c3ccccc3)[C@H](c3ccccc3)N1[C@@H]2c1ccc(OCCO)cc1`, the composite z-score in experiment [1] stood at 1.23; in experiment [2], 0.977; in experiment [3] it was 0.734; in experiment [5] it was 1.03; in experiment [6], 1.17; in [7] it was 0.825. Besides, the composite z-score in [8] is 1.23; in experiment [9], 0.835; in experiment [10] it was 1.43; in experiment [11], 1.18; in [13], 0.654; in experiment [14] it was 1.02. Besides, the composite z-score was 1.04 in [15]; 0.302 in experiment [16]; 0.936 in experiment [17]; -0.412 in [18]; 1.05 in experiment [19]; 0.845 in [20]. Further, the figures for the z-score in [4] and in experiment [12] were -0.611 (inactive) and -2.08, respectively.

With `COC(=O)C(CC#Cc1ccc2c(c1)[C@]1(C(=O)N2)[C@H](c2ccc(O)cc2)N2[C@H](c3ccccc3)[C@H](c3ccccc3)OC(=O)[C@H]2[C@@H]1C(=O)N1CCCCCCC1)C(=O)OC`, the composite z-score came out at 1.48 in experiment [1]; 2.23 in experiment [2]; 1.22 in experiment [3]; 0.869 in experiment [5]; 1.32 in experiment [6]; 0.765 in experiment [7]. Further, the composite z-score in experiment [8] worked out at 1.54; in experiment [9], 1.22; in [10], 1.77; in experiment [11], 1.36; in [13], 0.65; in experiment [14], 2.75. Besides, the composite z-score in experiment [15] turned out to be 1.64; in experiment [16], 0.593; in [17], 1.03; in experiment [18], 2.58; in [19] it was 3.87; in [20] it was 2.18. Moreover, the results for the z-score in [4] and in experiment [12] were -0.83 (inactive) and -1.69, respectively.

In the case of `C=C(COC)C(=O)CC[C@@H](OC(=O)c1cccnc1)c1ccccc1OCCO`, the composite z-score in experiment [1] is 1.4; in experiment [2], 0.403; in experiment [3], 0.647; in [5], 0.694; in [6], -0.0625; in experiment [7], -0.333. Further, the composite z-score in experiment [8] was 0.529; in experiment [9] it was 0.18; in experiment [10], 1.51; in experiment [11] it was -1.05; in experiment [13], 0.078; in experiment [14] it was -1.08. In addition, the composite z-score in experiment [15] was -0.497; in [16] it was -0.096; in experiment [17], -0.0553; in experiment [18] it was 0.412; in [19], 0.519; in experiment [20], -0.387. Further, the z-score in experiment [4] is 0.591 (inactive); in experiment [12], -3.82.
